Shn3 inh set2: inhibitors of Schnurri-3 3'UTR reporter in osteoblasts; 360,000 tested, 0.52% active; inhibition, % at 12.5 µM; AID 588674; Clone20 osteoblast Shn3 3'UTR firefly luciferase, 24 h;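 active = mean inhibition of at least 75% with every replicate also reaching 75%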;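 note: 0% = median of neutral control wells and 100% = pilot-screen positive control compound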
Peg3 promoter: Peg3 promoter activity inhibition; inhibition, % at 20 µM; HeLa PEG-Prom luciferase reporter, luminescence, overnight; 360,000 tested, 1.7% active;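 active = inhibition of at least 50% at 20 µM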
HIF-2a inh: HIF-2a inhibition; AID 624352; 360,000 tested, 0.72% active; 786-0 RCC cells HIF-2a reporter, luciferase luminescence, overnight; inhibition, % at 18.8 µM;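 active = inhibition of the luminescence signal of 40% or more relative to plate controls, in a single-dose primary screen at 18.75 µM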
LMP1 NFkB inh: Epstein-Barr LMP1 NF-kappaB reporter inhibition; LMP1-induced NF-kappaB luciferase reporter cells, luminescence; inhibition, % at 12.5 µM; 350,000 tested, 0.69% active; AID 504558; in the data active = inhibition above about 41%;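 note: 0% = neutral control wells and 100% = reference inhibitor control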
KKLEB cytotox: reduces viability of KKLEB cystic fibrosis airway cells; KKLEB CF airway cells viability, ATPlite luminescence, overnight; active compounds read low; cells stimulated with P. aeruginosa culture filtrate; activity change (cytotoxicity), % at 5 µM; 360,000 tested, 0.36% active;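 active = corrected activity change at or below -50% at 5 µM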
CF NFkB block: cystic fibrosis NF-kB activation inhibition; KKLEB NF-kB-GFP reporter, PAF-induced, GFP fluorescence overnight; inhibition, % at 5 µM; 360,000 tested, 0.86% active; AID 588850;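 active = at least 50% inhibition at 5 µM, scaled per plate between neutral and stimulator controls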;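 note: PAF is a Pseudomonas aeruginosa culture filtrate used as stimulus; plate controls were PAF-stimulated DMSO wells for no effect and unstimulated DMSO wells for full effect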
Numbers without * were called inactive; · = no result shown; ! = not confirmed by another sample. In the library only some 2.9% were active in any assay of this set; here they are far more common.

SMILES	Shn3 inh set2	Peg3 promoter	HIF-2a inh	LMP1 NFkB inh	KKLEB cytotox	CF NFkB block
CCOc1cc(/C=C/C(=O)c2ccc3c(c2)OCCO3)ccc1OCC(=O)N(C)C	-7.5	63.2*	32.0	28.3	-16.4	14.9
O=C(NNC(=O)C1CCN(S(=O)(=O)c2ccc(Cl)cc2)CC1)c1ccccc1O	87.0*	23.4	7.9	-8.4	11.1	4.1
CCCCCCCCCCCCCCCC[n+]1ccc(/C=N/O)cc1	57.8	104.4*	70.3*	5.4	-15.7	28.3
C=C(C(=O)c1ccccc1)C(C)CC(=O)c1ccccc1 (centres undefined)	5.9	71.7*	26.2	-6.9	-26.0	13.6
Cc1ccc(C(=O)Nc2nnc(NC(=S)Nc3ccccc3)s2)cc1	-22.5	-77.0	-122.8	-11.0	-2.5	65.3*
COc1cc([N+](=O)[O-])cc(/C=C2/SC(=S)N(Cc3ccccc3)C2=O)c1O	2.8	51.0*	-49.2	20.7	-11.1	21.6
COC(=O)C1CCCCN1C(=O)c1cc(COc2cccc3cnccc23)on1 (centres undefined)	79.3	29.2	14.7	26.8	-5.0	49.3
CC(C)(C)OC(=O)NCc1ccc(CNC(=O)c2[nH]cnc2C(=O)NC2CCN(C(=O)OC(C)(C)C)CC2)cc1	3.5	61.4*	3.5	4.8	-2.1	8.0
O=C(Nc1nc(-c2ccccn2)cs1)C1COc2ccccc2O1 (centres undefined)	90.1*	46.4	-36.6	32.6	-12.9	19.4
CCN(Cc1ccccc1)C(=O)COC(=O)[C@@H]1CCCN1C(=O)c1cccs1	-17.7	3.6	9.7	2.9	10.3	-9.3
COc1cc(/C=N/NC(=O)c2cc(C3CC3)[nH]n2)ccc1O	·	4.7	10.9	-4.4	9.8	-4.6
Cc1cc(C)nc(/N=C(\N)Nc2ccc(-c3ccccc3)cc2)n1	91.9*	44.7	-43.8	15.9	-3.9	1.7
CCN(CC)CCNc1ncnc2c1sc1nc(N3CCOCC3)c3c(c12)CCCC3	3.4	100.5*	7.9	-12.3	-19.4	11.5
CCN(CC)c1ccc(NC2=C(Cl)C(=O)c3ccccc3C2=O)cc1	96.6*	102.9*	96.4*	80.1*	-93.0*	95.9*
CC[C@]12c3[nH]c4cc(CCC(=O)N(C)C)ccc4c3CCN1C(=O)[C@@H](CC(=O)NC/C=C(\C)CCC=C(C)C)C[C@@H]2C(=O)N1CCN(C(=O)c2ccco2)CC1	86.5*	21.2	-78.5	15.3	8.0	-137.6
COc1cc(CNCCCN2CCOCC2)ccc1OCC(=O)Nc1cccc(C(F)(F)F)c1	-2.8	12.0	2.1	-27.1	-15.5	19.1
CCCc1cc(=O)oc2c(CNc3ccc(OCC)cc3)c(O)ccc12	-10.7	36.2	13.4	3.7	-2.8	52.8*
O=C(Nc1ccc(Cl)cc1)P(=O)(O)c1ccccc1	-4.8	6.5	17.5	0.4	14.5	-19.7
CN(C(=O)COC(=O)C12CC3CC(CC(Cl)(C3)C1)C2)c1ccccc1	7.7	2.3	15.7	-2.3	4.9	3.0
COc1cc(NC(=O)c2ccc(F)cc2)c(OC)cc1Cl	6.6	-16.4	-21.6	-2.6	5.1	-19.6
O=C1c2ccccc2C(=O)c2[nH]c(=O)[nH]c21	70.5	81.8*	7.1	88.6*	-41.8	95.7*
CCCNC(=O)NS(=O)(=O)c1ccc(Cl)cc1	-10.8	-2.2	7.9	58.5*	7.7	-5.9
CCc1cccc(C)c1NS(=O)(=O)Cc1ccccc1	0.2	2.1	20.8	4.5	-4.7	2.1
C=CCC[C@@H](Cc1ccc(F)cc1)C(=O)OC[C@H](Cc1c[nH]c2ccccc12)NC(=O)[C@H](CC=C)CC(=O)NCCO	20.4	22.0	5.2	-0.1	-14.9	-2.9
Cc1cccc2nc(-c3ccco3)c(Nc3ccccc3)n12	5.6	3.3	14.9	-0.4	-0.3	-13.2
SMILES	Shn3 inh set2	Peg3 promoter	HIF-2a inh	LMP1 NFkB inh	KKLEB cytotox	CF NFkB block
CCOC(=O)CC1CCCCN1C(=O)c1cc(COc2cccc3cnccc23)on1 (centres undefined)	89.3*	11.3	27.6	33.0	-2.6	28.8
COc1cc(NC(=O)c2cnc(N)o2)cc(C(=O)Nc2cccc(C(F)(F)F)c2)c1	32.3	55.5*!	-67.1	26.4	0.9	-1.3
CCN(CC)S(=O)(=O)c1cccc(NC(=O)CC2CCCC2)c1	15.1	11.9	9.0	4.0	5.5	-8.0
C#Cc1ccc([C@H]2C=C(C(=O)NC3CC3)O[C@@H](OCC)[C@@H]2CCCO)cc1	14.2	0.3	7.8	7.1	10.4	2.7
CC(C)OC(=O)Nc1ccc2c(c1)N(C(=O)N1CCN(C)CC1)c1ccccc1CC2	-35.4	-164.9	-200.9	-5.0	-44.0	1.2
Cc1ccc(C(=O)Nc2ccc3c(c2)OCCO3)cc1	32.1	29.7	22.4	43.4*	-17.5	-5.5
CCOc1ccc2[nH]c3c(NCCO)ncnc3c2c1	-76.4	-38.5	-122.3	-5.5	-2.3	21.4
COc1cc(CNC(C)(C)CO)cc(Br)c1OCc1ccc(Cl)cc1Cl	-4.7	90.3*	1.4	-11.2	-42.5	38.7
CCCCOC(=O)C1=C(C)NC(=O)NC1c1ccc2c(c1)OCO2 (centres undefined)	-12.0	8.9	14.4	-4.2	2.9	-6.4
COc1cc(CNC(C)c2ccccc2)cc(Br)c1OCc1ccc(F)cc1 (centres undefined)	21.1	58.8*	16.4	4.5	-29.0	39.7
Cc1ccc(C)c(C(=O)NCCN(C)C)c1	-7.8	7.1	25.9	2.2	-0.5	-13.2
CCCCCc1c(C)c(C#N)c2nc3ccccc3n2c1-n1ccnc1C	-5.3	9.4	21.4	2.7	-24.1	13.9
O=C1NC[C@@H](CCCCN2CCN(CCc3ccccc3)C(=O)C2=O)N(CC2CCCCC2)C1=O	·	·	10.2	·	·	·
N#CC(=C1C=C(Br)C(=NO)C=C1Cl)c1cccc2ccccc12	7.7	38.7	17.1	-15.7	0.0	51.2*
Cc1cc(NC(=O)c2ccc3sc([C@@H]4O[C@H](CO)[C@H](O)[C@H](O)[C@H]4O)nc3c2)n(C)n1	-6.7	-14.1	8.6	·	1.5	7.3
COc1cc(CNCCO)cc(Br)c1OCc1ccccc1Cl	-11.1	40.7	-12.5	-1.9	-2.5	2.2
COc1cc(C(CCN2CCCC2)c2c(OC)cc(OC)c3c(C)cc(=O)oc23)cc(OC)c1OC (centres undefined)	3.2	4.8	-2.2	-2.7	-17.7	-0.5
O=c1c2cnn(-c3ccccc3)c2nc(-c2cccs2)n1-c1ccc(Cl)cc1	-7.6	-10.8	-12.7	43.9*	-6.3	23.6
CC1(c2nnnn2Cc2ccccc2)CCC(=O)N1CCc1ccc(O)cc1 (centres undefined)	·	·	6.5	·	·	·
O=C(NNC(=S)NC(=O)c1sc2ccccc2c1Cl)c1ccc(Cl)cc1	-41.3	-22.5	-95.5	-3.8	-65.0*	75.5*

Source: PubChem BioAssay
